BAZ2B inh – BAZ2B (human) inhibition. Q9UIF8. AlphaScreen BAZ2B-H3K14Ac peptide displacement. Potency, µM (series often up to 114 µM), inactives show top-dose activity change, negative = inhibition, hits mostly inhibitors. 4.4% of 360,000 active. AID 504333; note: potency is the fitted concentration of half-maximal effect; % is set by controls: 0 for no effect and ±100 for the full control effect; nearly all actives have a fitted effect of over 60% in size
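Protein-peptide AlphaScreen: BAZ2B 50 nM, b-H3K14Ac 50 nM, 1x PBS pH 7.4 + 0.01% Tween-20. Preincubation 30 min RT; cpd 30 min RT (top 110 uM); beads 20 min RT, light-protected.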
L3MBTL1 block – blocks human L3MBTL1. Q9Y468. AlphaScreen L3MBTL1–H3K9me1 peptide binding. Potency, µM (doses to about 57.1 µM), without a hit: top-dose activity, negative = inhibition, usual class: inhibitors. 0.66% of 230,000 active. AID 485360; note: potency is the fitted concentration of half-maximal effect; % is set by controls: 0 for no effect and ±100 for the full control effect; nearly all actives have a fitted effect of over 60% in size
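L3MBTL1 50 nM + b-AHA-H3(1-15)K9me1 75 nM, 30 min RT; compound added, 30 min RT; streptavidin donor/Ni-chelate acceptor beads 10 ug/mL each final, 30 min RT dark; AlphaScreen read.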
PI5P4Ka inh – blocks human PI5P4K alpha kinase activity; P48426; PI5P4Kalpha enzyme, ADP-Glo luminescence, 60 min; stronger effect = lower value; max response, %; 1.2% of 330,000 active; AID 652105; active = max response of -50% or lower; inconclusive = between -30% and -50%; inactive = -30% or higher; note: value at the top dose of about 77 µM; % is set by controls: 0 for no effect and ±100 for the full control effect
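Compounds were pin-transferred onto PI5P4Kalpha and substrate in HEPES pH 7.4 buffer with EGTA, CHAPS and 5% DMSO. ATP (5 microM final) started the reaction, which ran 60 minutes at room temperature before ADP-Glo detection.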
HP1b binding inh – inhibitors of HP1-beta chromodomain binding to methylated histone tails | AlphaScreen HP1-beta / biotin-H3K9me3 peptide binding | Potency, µM (highest dose often 114 µM), for the others: top-dose activity change, negative = inhibition, actives largely listed as inhibitors | 0.56% of 390,000 active | AID 540317; note: potency is the fitted concentration of half-maximal effect; nearly all actives have a fitted effect of over 70% in size
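HP1-beta protein (50 nM final) preincubated 30 min at room temperature with biotinylated H3(1-18)K9me3 peptide (50 nM) in PBS pH 7.4, 0.01% Tween-20, then compound added for 30 min. AlphaScreen streptavidin donor/nickel chelate acceptor beads (10 ug/mL final), 30 min dark, luminescence read.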
G9a block – blocks human histone lysine methyltransferase G9a | Q96KQ7 | G9a H3K9 monomethylation, AlphaScreen, 2 h | Potency, µM (top dose mostly 102 µM), for inactives: at the highest dose activity, negative = inhibition, usual class: inhibitors | 8.8% of 350,000 active; note: potency is the fitted concentration of half-maximal effect; % is set by controls: 0 for no effect and ±100 for the full control effect; nearly all actives have a fitted effect of over 75% in size
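G9a (20 nM) was preincubated 15 min with compound, then reacted 2 h at room temperature with 500 nM biotin-H3K9 peptide and 20 µM SAM. Monomethyl-H3K9 detected by AlphaScreen using anti-H3K9me1 antibody.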
JMJD2A Tudor inh – JMJD2A Tudor domain (human) inhibition | AID 504339 | Potency, µM (top dose mostly 114 µM), for inactives: at the top dose activity change, negative = inhibition, hits mostly inhibitors | 4.4% of 390,000 active | O75164 | AlphaScreen JMJD2A-Tudor / H3K4me3 peptide binding; note: potency is the fitted concentration of half-maximal effect; % is set by controls: 0 for no effect and ±100 for the full control effect; nearly all actives have a fitted effect of over 50% in size
Active calls of the source: *; ? = inconclusive; nt = not tested or not shown; [ ] = dose if it differs, or a comment. Hits are enriched below; roughly 11% of the tested compounds scored in any of these assays. Unless noted, calls come from the whole dose curve; as a rule, active = well fitted inhibition curve with a large enough effect; inconclusive = small, poorly fitted or top-dose-only effect; inactive = no such curve, though single readings can be large or run the other way.

SMILES	BAZ2B inh	L3MBTL1 block	PI5P4Ka inh	HP1b binding inh	G9a block	JMJD2A Tudor inh
Cc1ccc2nc(/C(C#N)=C\c3cc(C)n(-c4cccc([N+](=O)[O-])c4)c3C)[nH]c2c1	?	nt	nt	-6%	?	?
CCCC1CCc2c(sc(N)c2C(N)=O)C1 (centres undefined)	?	nt	?	?	32µM*	?
N#CCCn1c(=O)c(-c2cccs2)nc2cnc(OCc3ccccc3)nc21	nt	nt	nt	nt	20%[12.7 µM]	nt
O=C1CCCCCCC1Sc1ccccc1[N+](=O)[O-] (centres undefined)	?	nt	-3	?	11µM*	-17%[11.4 µM]
CCOC(=O)c1[nH]c(C)c(CCC(=O)N2CCN(c3ccc(OC)cc3)CC2)c1C	-3%	nt	nt	6%[57 µM]	-33%[59 µM]	-28%
O=C1c2ccccc2C(=O)N1CCc1c[nH]c2ccccc12	-33%	-23%	2	17%	-29%	?
COC(=O)CSc1nnc(-c2sc3ccccc3c2Cl)o1	-15%	0%	-1	51%	13µM*	10%
O=C1CCCN1CCC1CCN(C2CC(=O)N(c3ccc(F)cc3)C2=O)CC1 (centres undefined)	2%	nt	nt	44%	14µM*	-15%
COc1cc2cc(CN(Cc3nnnn3Cc3ccco3)C3CCCCC3)c(=O)[nH]c2cc1OC	-10%	-12%	-20	-16%	40µM*	?
O=C(CSc1nnc(SCc2ccccc2)s1)N/N=C/C=C/c1ccco1	25µM*	28µM*	-96*	25µM*	13µM*	40µM*
O=S(=O)(Nc1cc(Sc2cccc3cccnc23)c(O)c2ccccc12)c1ccccc1	?	?	nt	nt	1.6µM*	nt
CCN1CCc2c(C#N)c(N3CCOCC3)nc(NCc3ccccc3)c2C1	?	nt	1	3%	?	-20%
Cc1n[nH]c(=O)n(N=Cc2c[nH]c3ccccc23)c1=O	nt	nt	1	nt	nt	nt
Cc1cccc(NCc2ccc([N+](=O)[O-])s2)c1	?	-7%	1	-19%	45µM*	?
CCOC(=O)c1noc2ncnc(N3CCN(c4cccc(C(F)(F)F)c4)CC3)c12	-3%	nt	nt	89%	13%[59 µM]	-13%
O=C(CNC(=O)c1cccc(F)c1)OCC(=O)N1CCCCC1	-6%	11%	-2	21%	16µM*	-15%
COc1ccc(-c2cc(C(F)(F)F)n3nc(C)c(-c4ccccc4)c3n2)cc1OC	5%	nt	nt	36%	8%[59 µM]	6%
COc1ccc(Nc2ccc(S(=O)(=O)N3CCCCC3)cc2[N+](=O)[O-])cc1Cl	8.9µM*	?	7	?	7.1µM*	5.6µM*
COc1ccc(NC(=O)Cn2c(=O)n(CCc3ccccc3)c(=O)c3c4c(sc32)CCCC4)cc1	7%	nt	nt	18%	-6%[59 µM]	-10%
COc1cccc(/C=C2\SC(=S)N(N3CCOCC3)C2=O)c1OC	18µM*	?	11	?	?	?
CCn1c(=O)n(CC)c2cc(N3CCCC3)c(NC(=O)c3ccc(C)cc3)cc21	?	nt	-7	-9%[57 µM]	56µM*	?
Cc1c(/C=N/NC(=O)c2cccnc2)c2ccccn2c1C(=O)c1ccc(F)cc1	-4%	8%	nt	nt	31%[59 µM]	nt
Cc1cc(C(=O)COC(=O)c2n[nH]c3ccccc23)c(C)n1C	?	-6%	-3	-24%	?	63µM*
O=C(Nc1cccc(Cl)c1Cl)c1cc(S(=O)(=O)N2CCC3(CC2)OCCO3)ccc1F	7%	nt	nt	32%	-9%[59 µM]	-20%
O=C1NC(=S)S/C1=C1\Sc2ccccc2N1CCCS(=O)(=O)O	?	-24%	-20	?	10µM*	17%[11.4 µM]
SMILES	BAZ2B inh	L3MBTL1 block	PI5P4Ka inh	HP1b binding inh	G9a block	JMJD2A Tudor inh
Cc1nnc(N/N=C/c2ccccc2O)n1N	40µM*	nt	1	38%	-6%	?
CCn1c(C)nc2cc(C(=O)NNC(=O)Nc3ccc(Cl)cc3)ccc21	?	5%	1	35%	?	-13%
O=NCc1ccc([N+](=O)[O-])o1	nt	nt	nt	nt	21%[59 µM]	nt
COc1ccccc1NC(=O)CN(C)S(=O)(=O)c1ccc2c(c1)c(=O)n(C)c(=O)n2C	-4%	nt	nt	12%	2%[59 µM]	-17%
O=C(N/N=C/c1sc(=O)n(-c2ccccc2)c1Cl)c1ccncc1	0%	6%	2	14%	50µM*	-15%
CN(C)C=C1C(=O)c2ccccc2C1=O	-2%	16%[11.4 µM]	0	34%	?	-7%
COc1ccc(-c2nc(-c3ccccc3)c(-c3cc([N+](=O)[O-])ccc3C)[nH]2)cc1O	40µM*	-22%	-16	?	50µM*	45µM*
CC1CCN(C(=O)CSc2nnc(Cc3cc(=O)[nH]c(=O)[nH]3)n2-c2ccc(Cl)cc2)CC1	-4%	13%	6	22%[57 µM]	35µM*	-9%[57.1 µM]
COc1cc(OC)c(NC(=O)c2sc3nc4n(c(=O)c3c2C)CCCC4)cc1Cl	-27%	nt	nt	45%	?	-12%
Cc1c(/C=N/NC(=O)CNc2ccccc2)c2ccccn2c1C(=O)c1ccccc1	-22%	-16%	-3	-17%	40µM*	?
CCS(=O)(=O)c1cccc(C(=O)N2CCN(c3nc4c(C)ccc(Cl)c4s3)CC2)c1	-38%	nt	nt	22%	-18%[59 µM]	-29%
CC(=O)Nc1cccc(-c2nc3ccccc3n2C(C)C(=O)NC(C)(C)C)c1 (centres undefined)	nt	nt	5	nt	nt	nt
COc1ccc(C(=O)Nc2nnc(C3=COCCO3)o2)cc1	16µM*	nt	-4	45%	-47%	40µM*
S=c1[nH]ccn1-c1cccc(Cl)c1Cl	-7%	0%	-4	45%	5.6µM*	16µM*
O=C(Nc1c(Cl)cc([N+](=O)[O-])cc1Cl)c1cc(Cl)ccc1O	nt	nt	nt	0%	nt	?
C=CCn1c(SCCC)nc2ccccc2c1=O	nt	nt	nt	79%[57 µM]	nt	58%[57.1 µM]
CC1CCN(C(=O)Cn2cc(SCc3cccc(F)c3)c3ccccc32)CC1	2%	nt	nt	38%	7%[59 µM]	24%
CC(c1ccccc1)n1c(Cn2ncc3ccccc3c2=O)n[nH]c1=S (centres undefined)	-25%	-7%	-11	53%	3.5µM*	32µM*
Cc1ccc(-c2ccc(CCC(=O)O)n2C(C)C)cc1	?	nt	3	-3%	79µM*	-30%
COc1cccc(/C=C/C(=O)OCC(=O)Nc2ccc(Cl)c(S(=O)(=O)N(C)C)c2)c1	-25%	-1%	-2	35%	9%	-5%
COc1cc(/C=C2\SC(=Nc3ccc(O)cc3)NC2=O)cc(OC)c1OC	-11%	nt	-3	-18%	nt	-22%
COc1ccc(NCC(=O)N/N=C2\CCCC(C)C2)cc1 (centres undefined)	-9%	-2%	3	27%	22%[59 µM]	-18%
